# From article PMC11062922 (Nature Chemical Biology, 2023)
# Read-outs that look alike come from different tables or passages of the source.
# Assays:
# [1] = system: RPS6KA4; conditions: read-out: apparent Kd, n = 1
# [2] = system: TNIK; conditions: read-out: apparent Kd, n = 1
# [3] = compound concentrations:100 nM and 1000 nM (sheet 'Lestaurtinib' of Supplementary Table 1),run:Lestaurtinib_02624_R1,Plate:MR020
# [4] = compound concentrations:100 nM and 1000 nM (sheet 'Lestaurtinib' of Supplementary Table 1),run:Lestaurtinib_02624_R2,Plate:MR020
# [5] = compound concentrations:100 nM and 1000 nM (sheet 'Lestaurtinib' of Supplementary Table 1),run:Lestaurtinib_02724_R3,Plate:MR021
# [6] = compound concentrations:100 nM and 1000 nM (sheet 'Lestaurtinib' of Supplementary Table 1),run:Lestaurtinib_02741_R1,Plate:MR023
# [7] = compound concentrations:100 nM and 1000 nM (sheet 'Lestaurtinib' of Supplementary Table 1),run:Lestaurtinib_02741_R2,Plate:MR023
# [8] = compound concentrations:100 nM and 1000 nM (sheet 'Lestaurtinib' of Supplementary Table 1),run:Lestaurtinib_02741_R3,Plate:MR023
# [9] = compound concentrations:100 nM and 1000 nM (sheet 'Lestaurtinib' of Supplementary Table 1),run:Lestaurtinib_02752_R1,Plate:MR025
# [10] = compound concentrations:100 nM and 1000 nM (sheet 'Lestaurtinib' of Supplementary Table 1),run:Lestaurtinib_02765_R2,Plate:MR026
# [11] = compound concentrations:100 nM and 1000 nM (sheet 'Lestaurtinib' of Supplementary Table 1),run:Lestaurtinib_02766_R2,Plate:MR027
# [12] = compound concentrations:100 nM and 1000 nM (sheet 'Lestaurtinib' of Supplementary Table 1),run:Lestaurtinib_02766_R3,Plate:MR027
# [13] = compound concentrations:100 nM and 1000 nM (sheet 'Lestaurtinib' of Supplementary Table 1),run:Lestaurtinib_02768_R1,Plate:MR028
# [14] = compound concentrations:100 nM and 1000 nM (sheet 'Lestaurtinib' of Supplementary Table 1),run:Lestaurtinib_02768_R3,Plate:MR028
substance,measurement,setting,value
Lestaurtinib,potency estimated from few doses,"[1]; compound concentrations:100 nM and 1000 nM (sheet 'Lestaurtinib' of Supplementary Table 1),run:Lestaurtinib_02606_R2,Plate:MR019",1310 nM
same,potency estimated from few doses,"[1]; compound concentrations:100 nM and 1000 nM (sheet 'Lestaurtinib' of Supplementary Table 1),run:Lestaurtinib_02606_R3,Plate:MR019",1340 nM
same,potency estimated from few doses,[1]; [3],1570 nM
same,potency estimated from few doses,[1]; [4],952 nM
same,potency estimated from few doses,"[1]; compound concentrations:100 nM and 1000 nM (sheet 'Lestaurtinib' of Supplementary Table 1),run:Lestaurtinib_02724_R1,Plate:MR021",1570 nM
same,potency estimated from few doses,"[1]; compound concentrations:100 nM and 1000 nM (sheet 'Lestaurtinib' of Supplementary Table 1),run:Lestaurtinib_02724_R2,Plate:MR021",1150 nM
same,potency estimated from few doses,[1]; [5],731 nM
same,potency estimated from few doses,[1]; [6],865 nM
same,potency estimated from few doses,[1]; [7],999 nM
same,potency estimated from few doses,[1]; [8],1130 nM
same,potency estimated from few doses,"[1]; compound concentrations:100 nM and 1000 nM (sheet 'Lestaurtinib' of Supplementary Table 1),run:Lestaurtinib_02748_R1,Plate:MR024",769 nM
same,potency estimated from few doses,"[1]; compound concentrations:100 nM and 1000 nM (sheet 'Lestaurtinib' of Supplementary Table 1),run:Lestaurtinib_02748_R3,Plate:MR024",638 nM
same,potency estimated from few doses,[1]; [9],1210 nM
same,potency estimated from few doses,"[1]; compound concentrations:100 nM and 1000 nM (sheet 'Lestaurtinib' of Supplementary Table 1),run:Lestaurtinib_02765_R1,Plate:MR026",1510 nM
same,potency estimated from few doses,[1]; [10],1150 nM
same,potency estimated from few doses,"[1]; compound concentrations:100 nM and 1000 nM (sheet 'Lestaurtinib' of Supplementary Table 1),run:Lestaurtinib_02766_R1,Plate:MR027",911 nM
same,potency estimated from few doses,[1]; [11],974 nM
same,potency estimated from few doses,[1]; [12],783 nM
same,potency estimated from few doses,[1]; [13],814 nM
same,potency estimated from few doses,"[1]; compound concentrations:100 nM and 1000 nM (sheet 'Lestaurtinib' of Supplementary Table 1),run:Lestaurtinib_02768_R2,Plate:MR028",841 nM
same,potency estimated from few doses,[1]; [14],954 nM
same,potency estimated from few doses,"[1]; compound concentrations:100 nM and 1000 nM (sheet 'Lestaurtinib' of Supplementary Table 1),run:Lestaurtinib_02795_R2,Plate:MR022",1420 nM
same,potency estimated from few doses,"[1]; compound concentrations:100 nM and 1000 nM (sheet 'Lestaurtinib' of Supplementary Table 1),run:Lestaurtinib_02802_R2,Plate:MR029",865 nM
same,potency estimated from few doses,"[1]; compound concentrations:100 nM and 1000 nM (sheet 'Lestaurtinib' of Supplementary Table 1),run:Lestaurtinib_02802_R3,Plate:MR029",770 nM
same,potency estimated from few doses,"[1]; compound concentrations:100 nM and 1000 nM (sheet 'Lestaurtinib' of Supplementary Table 1),run:Lestaurtinib_02896_R1,Plate:MR030",748 nM
same,potency estimated from few doses,"[1]; compound concentrations:100 nM and 1000 nM (sheet 'Lestaurtinib' of Supplementary Table 1),run:Lestaurtinib_02896_R2,Plate:MR030",1150 nM
same,potency estimated from few doses,"[1]; compound concentrations:100 nM and 1000 nM (sheet 'Lestaurtinib' of Supplementary Table 1),run:Lestaurtinib_03172_R1,Plate:MR031",1350 nM
same,potency estimated from few doses,"[1]; compound concentrations:100 nM and 1000 nM (sheet 'Lestaurtinib' of Supplementary Table 1),run:Lestaurtinib_03172_R2,Plate:MR031",771 nM
same,potency estimated from few doses,"[1]; compound concentrations:100 nM and 1000 nM (sheet 'Lestaurtinib' of Supplementary Table 1),run:Lestaurtinib_03252_R2,Plate:MR032",1300 nM
same,potency estimated from few doses,"[1]; compound concentrations:100 nM and 1000 nM (sheet 'Lestaurtinib' of Supplementary Table 1),run:Lestaurtinib_03260_R3,Plate:MR033",1400 nM
same,potency estimated from few doses,"[2]; compound concentrations:100 nM and 1000 nM (sheet 'Lestaurtinib' of Supplementary Table 1),run:Lestaurtinib_02339_R2,Plate:MR001",798 nM
same,potency estimated from few doses,"[2]; compound concentrations:100 nM and 1000 nM (sheet 'Lestaurtinib' of Supplementary Table 1),run:Lestaurtinib_02364_R2,Plate:MR002",206 nM
same,potency estimated from few doses,"[2]; compound concentrations:100 nM and 1000 nM (sheet 'Lestaurtinib' of Supplementary Table 1),run:Lestaurtinib_02367_R1,Plate:MR003",1130 nM
same,potency estimated from few doses,"[2]; compound concentrations:100 nM and 1000 nM (sheet 'Lestaurtinib' of Supplementary Table 1),run:Lestaurtinib_02367_R2,Plate:MR003",460 nM
same,potency estimated from few doses,"[2]; compound concentrations:100 nM and 1000 nM (sheet 'Lestaurtinib' of Supplementary Table 1),run:Lestaurtinib_02367_R3,Plate:MR003",1930 nM
same,potency estimated from few doses,"[2]; compound concentrations:100 nM and 1000 nM (sheet 'Lestaurtinib' of Supplementary Table 1),run:Lestaurtinib_02407_R1,Plate:MR005",160 nM
same,potency estimated from few doses,"[2]; compound concentrations:100 nM and 1000 nM (sheet 'Lestaurtinib' of Supplementary Table 1),run:Lestaurtinib_02407_R2,Plate:MR005",772 nM
same,potency estimated from few doses,"[2]; compound concentrations:100 nM and 1000 nM (sheet 'Lestaurtinib' of Supplementary Table 1),run:Lestaurtinib_02407_R3,Plate:MR005",136 nM
same,potency estimated from few doses,"[2]; compound concentrations:100 nM and 1000 nM (sheet 'Lestaurtinib' of Supplementary Table 1),run:Lestaurtinib_02422_R1,Plate:MR006",1750 nM
same,potency estimated from few doses,"[2]; compound concentrations:100 nM and 1000 nM (sheet 'Lestaurtinib' of Supplementary Table 1),run:Lestaurtinib_02437_R1,Plate:MR007",1310 nM
same,potency estimated from few doses,"[2]; compound concentrations:100 nM and 1000 nM (sheet 'Lestaurtinib' of Supplementary Table 1),run:Lestaurtinib_02443_R2,Plate:MR009",687 nM
same,potency estimated from few doses,"[2]; compound concentrations:100 nM and 1000 nM (sheet 'Lestaurtinib' of Supplementary Table 1),run:Lestaurtinib_02473_R1,Plate:MR010",165 nM
same,potency estimated from few doses,"[2]; compound concentrations:100 nM and 1000 nM (sheet 'Lestaurtinib' of Supplementary Table 1),run:Lestaurtinib_02482_R1,Plate:MR011",994 nM
same,potency estimated from few doses,"[2]; compound concentrations:100 nM and 1000 nM (sheet 'Lestaurtinib' of Supplementary Table 1),run:Lestaurtinib_02487_R2,Plate:MR012",159 nM
same,potency estimated from few doses,"[2]; compound concentrations:100 nM and 1000 nM (sheet 'Lestaurtinib' of Supplementary Table 1),run:Lestaurtinib_02487_R3,Plate:MR012",481 nM
same,potency estimated from few doses,"[2]; compound concentrations:100 nM and 1000 nM (sheet 'Lestaurtinib' of Supplementary Table 1),run:Lestaurtinib_02496_R2,Plate:MR013",764 nM
same,potency estimated from few doses,"[2]; compound concentrations:100 nM and 1000 nM (sheet 'Lestaurtinib' of Supplementary Table 1),run:Lestaurtinib_02496_R3,Plate:MR013",887 nM
same,potency estimated from few doses,"[2]; compound concentrations:100 nM and 1000 nM (sheet 'Lestaurtinib' of Supplementary Table 1),run:Lestaurtinib_02566_R1,Plate:MR014",845 nM
same,potency estimated from few doses,"[2]; compound concentrations:100 nM and 1000 nM (sheet 'Lestaurtinib' of Supplementary Table 1),run:Lestaurtinib_02566_R2,Plate:MR014",581 nM
same,potency estimated from few doses,"[2]; compound concentrations:100 nM and 1000 nM (sheet 'Lestaurtinib' of Supplementary Table 1),run:Lestaurtinib_02572_R3,Plate:MR015",52 nM
same,potency estimated from few doses,"[2]; compound concentrations:100 nM and 1000 nM (sheet 'Lestaurtinib' of Supplementary Table 1),run:Lestaurtinib_02577_R2,Plate:MR016",582 nM
same,potency estimated from few doses,"[2]; compound concentrations:100 nM and 1000 nM (sheet 'Lestaurtinib' of Supplementary Table 1),run:Lestaurtinib_02577_R3,Plate:MR016",885 nM
same,potency estimated from few doses,"[2]; compound concentrations:100 nM and 1000 nM (sheet 'Lestaurtinib' of Supplementary Table 1),run:Lestaurtinib_02584_R1,Plate:MR017",680 nM
same,potency estimated from few doses,"[2]; compound concentrations:100 nM and 1000 nM (sheet 'Lestaurtinib' of Supplementary Table 1),run:Lestaurtinib_02584_R2,Plate:MR017",717 nM
same,potency estimated from few doses,"[2]; compound concentrations:100 nM and 1000 nM (sheet 'Lestaurtinib' of Supplementary Table 1),run:Lestaurtinib_02584_R3,Plate:MR017",641 nM
same,potency estimated from few doses,"[2]; compound concentrations:100 nM and 1000 nM (sheet 'Lestaurtinib' of Supplementary Table 1),run:Lestaurtinib_02601_R1,Plate:MR018",756 nM
same,potency estimated from few doses,"[2]; compound concentrations:100 nM and 1000 nM (sheet 'Lestaurtinib' of Supplementary Table 1),run:Lestaurtinib_02601_R2,Plate:MR018",146 nM
same,potency estimated from few doses,[2]; [3],562 nM
same,potency estimated from few doses,[2]; [4],154 nM
same,potency estimated from few doses,[2]; [5],507 nM
same,potency estimated from few doses,[2]; [6],208 nM
same,potency estimated from few doses,[2]; [7],627 nM
same,potency estimated from few doses,[2]; [8],536 nM
same,potency estimated from few doses,[2]; [9],708 nM
same,potency estimated from few doses,"[2]; compound concentrations:100 nM and 1000 nM (sheet 'Lestaurtinib' of Supplementary Table 1),run:Lestaurtinib_02752_R2,Plate:MR025",671 nM
same,potency estimated from few doses,[2]; [10],797 nM
same,potency estimated from few doses,"[2]; compound concentrations:100 nM and 1000 nM (sheet 'Lestaurtinib' of Supplementary Table 1),run:Lestaurtinib_02765_R3,Plate:MR026",836 nM
same,potency estimated from few doses,[2]; [11],806 nM
same,potency estimated from few doses,[2]; [12],130 nM
same,potency estimated from few doses,[2]; [13],142 nM
same,potency estimated from few doses,[2]; [14],785 nM
same,potency estimated from few doses,"[2]; compound concentrations:100 nM and 1000 nM (sheet 'Lestaurtinib' of Supplementary Table 1),run:Lestaurtinib_02795_R1,Plate:MR022",573 nM
